# Source: PubChem
# Hits are enriched below; roughly 22% of the tested compounds scored in any of these assays.
# Pf growth 96h = inhibits malaria parasite growth, 96 h; 320,000 tested, 6.9% active; P. falciparum luciferase reporter growth, 96 h; Potency, µM (titrated, usually from 28.7 µM), usual class: inhibitors
#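 96 h incubation, 37 C, 5% CO2, of luciferase-reporter P. falciparum-infected RBCs (2% hematocrit, 0.05% parasitemia final) with test compounds; endpoint luminescence.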
# Pf growth 48h = P. falciparum growth inhibition at 48 hours (one generation) | P. falciparum luciferase growth in erythrocytes, 48 h | Potency, µM (titrated, usually from 28.7 µM), usual class: inhibitors | 310,000 tested, 5.9% active | AID 504832
#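 Erythrocytes infected with P. falciparum carrying an integrated firefly luciferase reporter (2% hematocrit, 0.1% parasitemia final) were exposed to compounds in RPMI 1640 with 0.5% Albumax at 37 C, 5% CO2. Growth inhibition was scored as reduced luminescence.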
# Shiga toxin inh = inhibitors of Shiga toxin in Vero cells; 290,000 tested, 9.2% active; AID 2315; Vero cells, Shiga toxin protein synthesis inhibition reporter; inhibition, % at 38.7 µM; in the data active means inhibition mostly above about 28%, no sharp cut-off; inactive means mostly below about 43%
# CHX counter = affects cycloheximide protein synthesis inhibition readout, counter-screen | cell reporter, cycloheximide protein synthesis inhibition counterscreen | max response, % | 300,000 tested, 12% active | AID 2314; in the data active means max response mostly above about 13%, no sharp cut-off; inactive means mostly below about 14%; further: read at 38.3 µM for the half of the compounds with a filed dose
# LmPK inhibitor = blocks Leishmania mexicana pyruvate kinase activity. Q27686. AID 1721. 290,000 tested, 0.37% active. purified LmPK, Kinase-Glo ATP luminescence, 1 h. Potency, µM (series often up to 57.5 µM), most hits filed as inhibitors
# Target sequence (Q27686 whole entry, looked up): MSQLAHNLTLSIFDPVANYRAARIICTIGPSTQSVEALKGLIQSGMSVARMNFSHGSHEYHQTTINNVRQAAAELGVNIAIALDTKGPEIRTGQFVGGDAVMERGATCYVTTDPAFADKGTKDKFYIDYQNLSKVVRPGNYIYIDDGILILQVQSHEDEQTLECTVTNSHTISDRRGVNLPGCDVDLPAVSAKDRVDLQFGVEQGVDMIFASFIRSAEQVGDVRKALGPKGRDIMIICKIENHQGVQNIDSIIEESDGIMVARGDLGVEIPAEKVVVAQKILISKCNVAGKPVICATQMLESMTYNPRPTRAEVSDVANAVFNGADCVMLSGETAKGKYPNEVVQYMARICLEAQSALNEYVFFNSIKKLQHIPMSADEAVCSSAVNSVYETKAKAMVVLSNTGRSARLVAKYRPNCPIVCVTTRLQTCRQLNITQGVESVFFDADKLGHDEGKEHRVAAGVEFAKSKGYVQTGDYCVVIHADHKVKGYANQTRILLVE
#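 0.1 nM LmPK, 0.5 mM PEP, 0.1 mM ADP; 50 mM imidazole pH 7.2, 7 mM MgCl2, 50 mM KCl; 1 h RT. Kinase-Glo luminescence readout, normalized to no-enzyme (full inhibition) and uninhibited wells.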
# Hits are given with their value; i = inactive; ? = inconclusive; nt = not tested or not shown; [ ] = remark or other dose. Unless noted, the call rests on the fitted dose curve; in most records, active means well fitted inhibition curve with a large enough effect; inconclusive means small, poorly fitted or top-dose-only effect, or another doubt; inactive means no such curve, though single readings can be large or run the other way.
SMILES,Pf growth 96h,Pf growth 48h,Shiga toxin inh,CHX counter,LmPK inhibitor
COc1ccc(Cn2c(N)c(C#N)c3nc4ccccc4nc32)cc1,?,4.65µM,i,i,i
CCCCn1c(SC(C)C(=O)NCC2CCCO2)nc2cc(C(=O)OC)ccc2c1=O (stereo not drawn),8.28µM,5.86µM,nt,nt,nt
C=CCSc1nnc(-c2ccc([N+](=O)[O-])cc2)o1,i[1.15 µM],i,i,19,i
COc1cc(CN2CCNC(=O)C2CC(=O)N2CCCN(C(C)=O)CC2)cc(OC)c1 (stereo not drawn),i,i,i,i,i
CCCN1C(=O)c2ccccc2NC1c1ccc(OC)c(CSc2ccccn2)c1 (stereo not drawn),10.4µM,?,i,i,i
Cc1coc2c(C)c3oc(=O)c(CCC(=O)NCCCN4CCOCC4)c(C)c3cc12,?,?,i,i,i
On1nnc2c3ccccc3c3ccccc3c21,i,i,i,i,i
COc1cc(/C=C2\N=C(c3c(-c4ccccc4)noc3C)OC2=O)ccc1OC(C)=O,i,13µM,i,i,i
CN1CCC(N(C)CC(O)c2ccccc2)CC1 (stereo not drawn),i,i,i,i,i
CN(Cc1nc(Cc2cccc(F)c2)no1)CC1CCOCC1,14.7µM,i,i,i,i
O=C(O)c1cc(O)c2c(c1)[C@H]([C@H]1c3cc(C(=O)O)cc(O)c3C(=O)c3c(O[C@@H]4OC(CO)C(O)C(O)C4O)cccc31)c1cccc(O[C@@H]3OC(CO)C(O)C(O)C3O)c1C2=O (stereo partly drawn),i,i,nt,nt,nt
O=C(CNS(=O)(=O)c1ccc(Cl)c(C(F)(F)F)c1)NC1CCCCCC1,i,i,nt,nt,nt
Cc1nc2ccccn2c1C(=O)N/N=C/c1ccc2c(c1)OCO2,i,i,88,59,i
CCN1CCN(C(=O)c2nn(C)c3c2CS(=O)(=O)c2ccccc2-3)CC1,?,i,i,i,i
CCCCn1c(SC(C)C(N)=O)nc2cc(C(=O)OC)ccc2c1=O (stereo not drawn),?,i,i,i,i
N/C(Cc1ccc([N+](=O)[O-])cc1)=N\OC(=O)Cc1ccccc1,i,i,i,i,i
C/C(=N\OCc1ccc(C#N)cc1)c1ccc(S(=O)(=O)N(C)C)cc1,?,i,80,48,i
Cc1ccn2c(=O)nc(SCC(=O)N3CCCCC3)nc2c1,?,i,nt,nt,nt
N#CCCCCN1CCCC1,i,i,i,i,i
CC(OC(=O)c1cccc([N+](=O)[O-])c1)C(=O)NCc1ccc2c(c1)OCO2 (stereo not drawn),i,i,i,i,i
CCCc1cc2nnc(SCC(=O)N(C)C3CCCCC3)n2c(N)n1,i,i,i,i,i
Cc1c(-c2ccccc2)nnn1-c1ccc(F)cc1F,i,nt,73,45,i
O=C1CC(c2ccc(F)cc2)CC(O)=C1C1NCCc2ccccc21 (stereo not drawn),i,i,i,19,i
CCOC(=O)c1sc(NC(=O)c2cccc(S(=O)(=O)N(CC)CC)c2)cc1C,2.1µM,nt,i,i,i
CCOC(=O)C1CCN(c2nc(-c3ccccc3)nc3c2oc2ccccc23)CC1,nt,?,i,i,i
SMILES,Pf growth 96h,Pf growth 48h,Shiga toxin inh,CHX counter,LmPK inhibitor
O=C(Nc1ccccc1N1CCOCC1)c1ccc(Cl)c(S(=O)(=O)NCc2ccco2)c1,?,?,i,28.4,i
CCN1CC(O)=C(c2nc3ccccc3s2)C1=N,nt,i,i,24.0,i
O=C1/C(=C/c2ccc(N3CCCC3)cc2)NC(=S)N1C1CC1,i,nt,i,i,i
CC(=O)Nc1ccc(S(=O)(=O)N2CCC(N3CCCCC3)CC2)cc1,?,i,i,i,i
CCC(=O)OCC(=O)Nc1ccc2c(c1)OCO2,i,i,i,i,i
COc1ccc(-c2csc(C)n2)cc1,?,i,56,31,i
COCC(=O)N(Cc1cc2ccc(C)cc2[nH]c1=O)c1cccc(C)c1,?,?,i,i,i
C/C(=N\OCC(=O)Nc1ccccc1C(=O)O)c1cccs1,i,i,98.4,34.1,i
CN(C)S(=O)(=O)c1ccc(N2CCCC2)c(C(=O)Nc2ccccc2OC(F)F)c1,i,?,i,i,i
CC(C)c1ccc(N=Cc2c(O)n(C3CC3)c(=S)[nH]c2=O)cc1,i,i,52.0,10.4,i
Cc1cc(N2CC(C)OC(C)C2)n2cc(-c3ccccc3)nc2n1 (stereo not drawn),?,?,i,i,i
CCC(=O)Nc1ccc(C(=O)NNC(=O)C(c2ccccc2)c2ccccc2)cc1,?,i,i,i,i
